Measurements reported in PubChem BioAssay (NCATS).
Inconclusive results are not listed. Calls of active or inactive are those of the source. Calls follow the shape of the dose curve; as a rule, active = well fitted curve in the direction sought with a large enough effect; inconclusive = small, poorly fitted or top-dose-only effect, or another doubt; inactive = no such curve, though single readings can be large; an effect the other way counts as inactive or inconclusive.

Tests used:
[1] = qHTS of pediatric cancer cell lines to identify multiple opportunities for drug repurposing: Primary screen for BT-37 cells (AID 1347094); also: potency is read from the fitted curve at half-maximal effect
Method in brief: (§1)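 Quantitative HTS format: each compound titrated (MIPE 11 points from 0.78 nM, NPC 8 points from 0.59 nM) onto cells plated 5 hours earlier. After 48 h at 37 degrees C, CellTiter-Glo luminescence was recorded.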

[2] = qHTS of pediatric cancer cell lines to identify multiple opportunities for drug repurposing: Primary screen for NB-EBc1 cells (AID 1347095); also: potency is read from the fitted curve at half-maximal effect
Method in brief: as §1

[3] = qHTS of pediatric cancer cell lines to identify multiple opportunities for drug repurposing: Primary screen for LAN-5 cells (AID 1347100); also: potency is read from the fitted curve at half-maximal effect
Method in brief: (§2)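 Cells (500-1,000/well) rested 5 h, then received compounds for 48 h; metabolically active cells were measured by CellTiter-Glo luminescence. Final concentrations spanned up to 46 µM (MIPE, 11-point) or 0.59 nM-46 µM (NPC, 8-point) in primary screens, 11-point in follow-ups.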

[4] = qHTS of pediatric cancer cell lines to identify multiple opportunities for drug repurposing: Primary screen for Rh30 cells (AID 1347107); also: series mostly up to about 46 µM; nearly all actives have a fitted effect of over 75% in size
Method in brief: as §2

[5] = qHTS of pediatric cancer cell lines to identify multiple opportunities for drug repurposing: Primary screen for Rh41 cells (AID 1347108);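 also: series mostly up to about 46 µM; luminescence drop marks cytotoxic hits; nearly all actives have a fitted effect of over 70% in size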
Method in brief: as §1

[6] = qHTS of pediatric cancer cell lines to identify multiple opportunities for drug repurposing: Confirmatory screen for A673 cells (AID 1347110);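 also: potency is read from the fitted curve at half-maximal effect; cells exposed to compound for 48 h before the viability read; nearly all actives have a fitted effect of over 65% in size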
Method in brief: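 Concentration-response curves came straight from titrations: 11 points (0.78 nM to 46 µM) for MIPE and several concentrations (0.59 nM to 46 µM) for NPC in primary, 11 points in follow-up. Readout: ATP luminescence at 48 h.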

[7] = qHTS of pediatric cancer cell lines to identify multiple opportunities for drug repurposing: Primary screen for SJ-GBM2 cells (AID 1347091); also: potency is read from the fitted curve at half-maximal effect
Method in brief: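 Cell viability, CellTiter-Glo luminescence; 500-1,000 cells/well, 8- or 11-point titration, 48 h compound exposure at 37 degrees C, 5% CO2. Controls: DMSO neutral, bortezomib 2.3 µM final as positive.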

[8] = qHTS of pediatric cancer cell lines to identify multiple opportunities for drug repurposing: Primary screen for A673 cells (AID 1347092); also: potency is read from the fitted curve at half-maximal effect; nearly all actives have a fitted effect of over 45% in size
Method in brief: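 48 h compound exposure, A673, 500-1,000 cells/well, 37 degrees C/5% CO2. MIPE: 11-point, 0.78 nM-46 µM; NPC: 8-point, 0.59 nM-46 µM (final). Readout CellTiter-Glo luminescence after 15 min RT.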

[9] = qHTS of pediatric cancer cell lines to identify multiple opportunities for drug repurposing: Primary screen for Saos-2 cells (AID 1347097); also: potency is read from the fitted curve at half-maximal effect; nearly all actives have a fitted effect of over 40% in size
Method in brief: as §1

[10] = qHTS of pediatric cancer cell lines to identify multiple opportunities for drug repurposing: Primary screen for SK-N-SH cells (AID 1347098); also: potency is read from the fitted curve at half-maximal effect; nearly all actives have a fitted effect of over 65% in size
Method in brief: as §2

[11] = qHTS of pediatric cancer cell lines to identify multiple opportunities for drug repurposing: Primary screen for NB1643 cells (AID 1347099); also: nearly all actives have a fitted effect of over 50% in size
Method in brief: as §1

[12] = qHTS of pediatric cancer cell lines to identify multiple opportunities for drug repurposing: Primary screen for BT-12 cells (AID 1347101); also: potency is read from the fitted curve at half-maximal effect; nearly all actives have a fitted effect of over 25% in size
Method in brief: as §2

[13] = qHTS of pediatric cancer cell lines to identify multiple opportunities for drug repurposing: Primary screen for Rh18 cells (AID 1347102); also: nearly all actives have a fitted effect of over 65% in size; also: potency is read from the fitted curve at half-maximal effect
Method in brief: as §2

[14] = qHTS of pediatric cancer cell lines to identify multiple opportunities for drug repurposing: Primary screen for OHS-50 cells (AID 1347103); also: potency is read from the fitted curve at half-maximal effect; nearly all actives have a fitted effect of over 40% in size
Method in brief: as §2

[15] = qHTS of pediatric cancer cell lines to identify multiple opportunities for drug repurposing: Primary screen for RD cells (AID 1347104); also: potency is read from the fitted curve at half-maximal effect; nearly all actives have a fitted effect of over 55% in size
Method in brief: as §1

[16] = qHTS of pediatric cancer cell lines to identify multiple opportunities for drug repurposing: Primary screen for control Hh wild type fibroblast cells (AID 1347106);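 also: series mostly up to about 46 µM; a drop in luminescence marks cytotoxicity and a rise apparent proliferation; nearly all actives have a fitted effect of over 55% in size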
Method in brief: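 Cells (500-1,000/well) in growth media were settled 5 h at 37 degrees C, then given compounds for 48 h. Viability was read as CellTiter-Glo luminescence. Primary runs used MIPE at 11 points (0.78 nM-46 µM) and NPC at 8 points (0.59 nM-46 µM); follow-ups used 11 points.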

[17] = qHTS of pediatric cancer cell lines to identify multiple opportunities for drug repurposing: Primary screen for SK-N-MC cells (AID 1347093); also: potency is read from the fitted curve at half-maximal effect
Method in brief: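 Metabolically active cells were quantified by ATP-dependent luminescence (CellTiter-Glo, 15 min at room temperature) following 48 h treatment. Cells had been plated at 500-1,000 per well and settled for 5 h beforehand.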

[18] = qHTS of pediatric cancer cell lines to identify multiple opportunities for drug repurposing: Primary screen for U-2 OS cells (AID 1347096); also: nearly all actives have a fitted effect of over 50% in size
Method in brief: as §2

[19] = qHTS of pediatric cancer cell lines to identify multiple opportunities for drug repurposing: Primary screen for MG 63 (6-TG R) cells (AID 1347105); also: nearly all actives have a fitted effect of over 50% in size; also: potency is read from the fitted curve at half-maximal effect
Method in brief: as §1

Measured: Potency

COc1c(C)c2c(c(O)c1C/C=C(\C)CCC(=O)OCCN1CCOCC1)C(=O)OC2
active: [1] 0.347 µM | [2] 0.188 µM | [3] 0.841 µM | [6] 3.69 µM
inactive: [4] | [5]

Cc1cc(OCCOCC[N+](C)(C)Cc2ccccc2)ccc1C(C)(C)CC(C)(C)C
active: [7] 21.1 µM | [8] 10.6 µM | [1] 0.001 µM | [9] 13.3 µM | [10] 34.4 µM | [3] 21.1 µM | [12] 6.17 µM | [13] 10.6 µM | [14] 4.37 µM | [15] 18.8 µM | [6] 1.04 µM
inactive: [11] | [16]

O=C1NCCN1CCN1CCC(c2cn(-c3ccc(F)cc3)c3ccc(Cl)cc23)CC1
inactive: [4]
active: [7] 10.6 µM | [17] 6.68 µM | [2] 21.1 µM | [9] 21.1 µM | [10] 21.7 µM | [3] 8.41 µM | [12] 8.71 µM | [14] 11 µM | [15] 26.6 µM

COc1ccc(-n2nc(CCC(=O)N(C)O)cc2-c2ccc(Cl)cc2)cc1
inactive: [18] | [11] | [13] | [19] | [16] | [4]
active: [2] 21.1 µM | [14] 19.5 µM

CCOC(=O)C1=C(C)NC(C)=C(C(=O)OCC)C1c1ccccc1/C=C/C(=O)OC(C)(C)C
inactive: [16] | [4]
active: [10] 27.3 µM | [14] 15.5 µM | [19] 26.6 µM

CCCCCCCCCCCCCCCC[N+](C)(C)Cc1ccccc1
active: [8] 13.3 µM | [1] 30.9 µM | [9] 23.7 µM | [3] 21.1 µM | [12] 11 µM | [13] 11.9 µM | [14] 11 µM | [19] 26.6 µM

O=C1NC2CCCCN2C12CCN(CCCN1c3ccccc3CCc3ccc(Cl)cc31)CC2 (centres undefined)
active: [7] 23.7 µM | [17] 16.8 µM | [1] 30.9 µM | [9] 23.7 µM | [10] 27.3 µM | [12] 15.5 µM | [14] 27.6 µM
inactive: [16] | [4]
